Reference: PubChem BioAssay AID1259309 (ICCB-Longwood Screening Facility, Harvard Medical School, 2017)
Several values for one entry are separate records, joined by “and”; a condition that tells them apart may be missing. Equal values may be shown once. In all, about 330,000 compounds went through this assay and about 1,800 (0.55%) were called active. The list comes from a sample in which actives are over-represented; it also holds similar structures and randomly drawn compounds. Values without a mark were called inactive. Rule as the data show it: active = growth inhibition above about 68%; inactive = the rest.

assay: growth inhibition of ugtP-null S. aureus, primary screen, RN4220 ugtP deletion, OD600 (AID 1259309); details: 16 h, hits give high values;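 also: plate controls were untreated wells for no effect and antibiotic for full effect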

Compound	growth inhibition
O=C(Nc1ccccc1)C1CC=CC2CCN(Cc3ccc(Cl)c(Cl)c3)C(=O)C21 (centres undefined)	2.24%
CC(=NNC(=O)c1cc(-c2ccc(Br)s2)[nH]n1)c1ccncc1	-6.85%
Cc1ccc(-c2nc(C#N)c(NCCCn3ccnc3)o2)cc1	-7.44%
CCN1/C(=C/c2ccc3ccc(C)cc3[n+]2CC)Sc2ccccc21	100% (active)
COc1cccc(C=NNc2cc(-n3nc(C)cc3-c3ccccc3)ncn2)c1O	101% (active)
Cc1cc(C(=O)CCl)c(C)n1CC1COc2ccccc2O1 (centres undefined)	90.8% (active)
COc1cccc(C2C3=C(N=c4sc(=Cc5cccc(O)c5)c(=O)n42)c2ccccc2CC3)c1OC (centres undefined)	-7.58%
CC1CN(C(C)CO)C(=O)c2cc(NS(=O)(=O)c3ccccc3)ccc2OC1CN(C)C(=O)Nc1ccc2c(c1)OCO2 (centres undefined)	1.83%
C=CCOc1ccc(C(O)=C2C(=O)C(=O)N(CCCOC)C2c2ccc(O)c(OC)c2)cc1 (centres undefined)	8.37%
ON=Cc1ccc(OCc2ccccc2)c(Br)c1	1.91%
Cc1c(CCOC(=O)CC23CC4CC(CC(C)(C4)C2)C3)sc[n+]1Cc1ccc([N+](=O)[O-])cc1	101% (active) and 100% (active)
O=C(NC(=S)Nc1ccccc1N1CCCCC1)c1ccc(F)cc1	59.3%
CCCn1c(=O)c(C(=O)NN=Cc2ccc(F)cc2)c(O)c2ccccc21	101% (active)
O=C(O)CS/C(=C\c1ccc(F)cc1)c1nc2ccccc2s1	-0.309%
Cc1ccnc2nc(C(=O)Nc3nnc(-c4ccccc4)o3)nn12	12.9%
CCOC(=O)C1(CCOc2ccccc2)CCN(Cc2cc(OC)c(O)cc2Cl)CC1	4.94%
COc1cc(C(=O)NCC(=O)NN=C(C)Cc2ccccc2)cc(OC)c1OC	1.68%
Cc1nnc(SCc2cc(=O)[nH]c(N3CCN(Cc4ccccc4)CC3)n2)s1	0.849%
O=c1c2nnn(-c3ccccc3)c2ncn1CC=Cc1ccccc1	12.1%
COc1cc(NC(=O)c2ccccc2NS(=O)(=O)c2ccc(Cl)s2)cc(OC)c1	88% (active)
COc1ccc(C2NC(=O)c3ccccc3N2)cc1 (centres undefined)	6.04%
COCCN=C1NC(c2cccc(C(F)(F)F)c2)C(C(=O)OC)=C(C)N1Cc1ccccc1 (centres undefined)	-23%
N#CC1=C(SCc2ccc(C#N)cc2)N=C(N)C(c2nc(-c3ccccc3)cs2)C12CCCCC2 (centres undefined)	92.2% (active)
CCC(C)Sc1ccc(C2N[C@@](C)(C(=O)OC)C3C(=O)N(C)C(=O)C23)cc1 (some centres undefined)	2.56%
Cc1nc2cc(NC(=O)Nc3cccc(F)c3)ccc2n1C	-1.04%

Compound	growth inhibition
COc1ccc(C(=O)NC(=S)Nc2ccccc2N2CCN(S(C)(=O)=O)CC2)cc1OC	-0.518%
Cc1ccccc1C=Nn1c(C2CCCCC2)n[nH]c1=S	-0.971%
CC(=NOC(=O)c1ccc(F)cc1)c1sc(-c2ccccc2)nc1C	-1.32%
CCOC(=O)C1=C(c2ccc(OC)cc2)C(=O)c2ccccc2C1=O	98.1% (active)
CC(=NOC(=O)c1ccc(C)cc1)C(=O)c1ccc(Br)cc1	0.731%
Cc1cc(N=Nc2ccc3ccccc3c2)ccc1O	100% (active)
CCN(CC(=O)Nc1ccc(OC)cc1)C(=O)CSCc1ccc(C)cc1	3.82%
FC(F)(F)c1cccc(NC(=S)Nc2cccc(Cl)c2)c1	93.1% (active)
O=C(CON=Cc1c(Cl)cccc1Cl)NNC(=O)c1cccc(Cl)c1	2.89%
Cc1cccc(NC(=O)c2ccc([N+](=O)[O-])o2)c1	21.9%
CCC(=O)N(C)CCc1cc2c(c(OC)c1C=NNC(=O)c1ccccc1O)OCO2	9.87%
Cc1nn(-c2ccccc2)c(C)c1C=NNC(=O)c1cc(-c2ccc(Br)s2)[nH]n1	-11.7%
CCOC(=O)COc1c(C=NO)cc(Cl)cc1OC	1.74%
COc1ccc(NS(=O)(=O)c2ccc(NC(=S)NC(=O)CC(C)C)cc2)cc1	88% (active)
O=S(=O)(N=C(c1ccccc1Cl)N1CCOCC1)c1ccccc1	-1.9%
CCCCCCCCCCCCn1ccc(=N)cc1	101% (active)
COc1cc(OC)c(S(=O)(=O)Nc2ccccc2C(=O)O)cc1S(=O)(=O)Nc1ccccc1C(=O)O	7.58%
O=C(/C=C/c1ccco1)NC(=S)Nc1ccccc1Br	90.7% (active)
CC[C@@H](C)[C@@H]1CN([C@@H](C)CN2CCC[C@H]2CN2C(N)=NC[C@H]2C(C)C)C(=N)N1CCc1ccc(Cl)c(Cl)c1	100% (active)
CC1=NOC(=O)C1=Cc1ccc(-c2ccc(Cl)c(C(=O)O)c2)o1	2.05%
C=CCn1c(N=Cc2ccc(OC)cc2)nc2ccccc21	7.61%
COc1cc(C(c2c(O)c3ccccc3oc2=O)c2c(C)n(C)n(-c3ccccc3)c2=O)ccc1O (centres undefined)	82.9% (active)
COc1ccccc1NC(=O)c1ccc2nc(N3C(=O)CCC3=O)sc2c1	-9.64%
C#CCOCCOCCOCCNc1nc(N2CCN(C(=O)C(CCCCN)n3cc(CCCC)nn3)CC2)nc(N2CCN(C(=O)C(C(C)CC)n3cc(CCCN=C(N)N)nn3)CC2)n1 (centres undefined)	11.2%
COC(=O)c1ccc(-c2c(-c3ccccc3)ncc3cc(OC)c(OC)cc23)cc1	97.6% (active)

Compound	growth inhibition
N#CC(=NNc1cc(Cl)cc(Cl)c1)c1nnc2n1CCCCC2	-12%
COc1ccc(-c2nnc(NC(=O)CS(=O)(=O)c3ccc(Cl)cc3)o2)c(OC)c1	46.4%
O=C(NC(=S)NC1CCCCC1)c1ccc(Cl)cc1	82.7%
Cc1cc(C=NNC(=O)c2ccccn2)c(C)n1-c1cccc([N+](=O)[O-])c1	6.51%
COc1cc(C(=O)NN=Cc2cn(Cc3cccc(F)c3)c3ccccc23)ccc1O	-6.8%
CC(C)(C)Cc1nnc(NC(=O)c2cc(-c3ccccc3)nc3ccccc23)s1	-17.6%
OCc1nc(CO)n(Cc2ccccc2)n1	13.4%
CN1CCN(N=Cc2ccc(-c3ccc([N+](=O)[O-])cc3Cl)o2)CC1	3.66%
Cc1ccc(C(=O)NCC(=O)NN=Cc2cccs2)cc1[N+](=O)[O-]	4.96%
COc1ccc(NC(=O)ON=Cc2ccc(Br)cc2)cc1	4.87%
COc1cccc(C=NNC(=O)c2ccccc2NC(=O)c2ccco2)c1OC	17.5%
CC[C@@]12C(=O)N(c3ccccc3)C(=O)N1C(c1cccc(C)c1)C1C(=O)N(Cc3ccccc3)C(=O)C12 (some centres undefined)	3.88%
CCCCC(O)(CCCC)C(=O)NN=C(C)c1ccc(Cl)cc1	-3.08%
COc1c(N2CCN(C(=S)Nc3ccccc3F)C(C)C2)c(F)cc2c(=O)c(C(=O)O)cn(C3CC3)c12 (centres undefined)	100% (active)
COc1ccc(CS(=O)/C(Cl)=C(/Cl)C(=O)Nc2ccc(OC)nc2)cc1 (centres undefined)	15.9%
CSc1sccc1C=NNC(=O)c1ccncc1	-0.193%
Cc1ccc(NC(=S)Nc2ccc(F)cc2)cc1	-2.35%
CCCc1noc2c1C(=NO)CCC2	0.229%
CCCn1c(=O)c(-c2ccccc2)c(O)c2ccccc21	10.2%
Cc1c(O)ccc(C(Cc2ccc3ccccc3n2)=NN)c1O	7.02%
O=C1C=C(c2cccc(CO)c2)CC(c2ccc(Cl)cc2)C1 (centres undefined)	7.76%
Cc1ccc(CON=CCc2snc(Sc3ncc(C(F)(F)F)cc3Cl)c2C#N)cc1	28%
CC(C)(C=NO)/[N+]([O-])=C/c1ccco1	3.75%
CSCCC(NC(=O)c1ccc(Cl)cc1Cl)C(=O)NNC(=O)c1csc(N2CCOCC2)n1 (centres undefined)	6.67%
C#CCOCCOCCOCCNc1nc(N2CCN(C(=O)C(CCCCN)n3cc(C(N)CC(C)C)nn3)CC2)nc(N2CCN(C(=O)C(CCCCN)n3cc(C(N)CC(C)C)nn3)CC2)n1 (centres undefined)	0.321%

Compound	growth inhibition
O=C(OCC(=O)c1c[nH]c2ccccc12)c1cccc(O)c1	-15.2%
Cc1ccc(OCC(=O)NNC(=S)NCc2ccccc2)cc1	-11.7%
O=C(NN=C/C=C/c1ccco1)c1cccnc1	-1.13%
Cc1cccc(CCN2C(Nc3ccccc3)=NCC2CC(C)C)c1 (centres undefined)	2.11%
Cc1nnc(SCC2=C(C(=O)O)N3C(=O)C(NC(=O)Cn4nc(C)c(Cl)c4C)C3SC2)s1 (centres undefined)	97.9% (active)
Cc1ccc(-c2nnnn2C2CC(=NNC(N)=S)C3OCC2O3)cc1 (centres undefined)	3.57%
COc1ccccc1C(=O)Nc1ccccc1C(=O)Nc1ccccc1	6.78%
COc1ccc(OC)c(C=NNC(=O)c2ccc(-c3ccccc3)cc2)c1	1.81%
O=C(CC1CC=CCC(Cc2ccc(F)cc2)C(=O)OCC(Cc2ccccc2)NC1=O)NC(CO)Cc1ccccc1 (centres undefined)	5.86%
O=C(ON=Cc1ccc(N2CCCCC2)c([N+](=O)[O-])c1)c1c(F)cccc1F	-5.14%
O=C(O)C(c1ccccc1)N1C(=O)/C(=C\c2ccc(-c3cccc(Cl)c3)o2)SC1=S (centres undefined)	95.7% (active)
COc1ccc2nc(N=C(N)NC(=O)N3c4ccccc4Sc4ccccc43)nc(C)c2c1	-21.3%
CC(=NNC(=O)CSc1nc2ccccc2o1)c1cccc(O)c1	1.7%
CC(C)CCn1c(=O)c(C(=O)NN=Cc2cccc(F)c2)c(O)c2ccccc21	99% (active)
CON=Cc1cc(C(=O)c2ccc(Cl)cc2Cl)cn1C	-4.32%
Cc1ccccc1NC(=O)CSC(=O)c1ccccc1	5.32%
CCOc1ccc2c(c1)C(c1ccc(C)cc1)=NNC(c1ccc(C)cc1)=N2	10.8%
COc1ccc(N(CC(=O)NN=Cc2ccco2)S(=O)(=O)c2ccccc2)cc1Cl	2.1%
O=C(NC(=S)Nc1ccc(S(=O)(=O)Nc2ncccn2)cc1)c1cccc(Br)c1	-8.14%
Cc1ccccc1NC(=S)NC(=O)Cc1ccc(Cl)cc1	67%
COc1cc(CCCN2C(=O)C(=O)NCC2CC2CCCCC2)cc(OC)c1OC (centres undefined)	2.58%
O=C(CSc1nc2ccccc2n1Cc1ccc(Cl)cc1)NN=Cc1ccccc1C(=O)O	0.317%
O=C(CCC(=O)Nc1ccc(F)cc1)NN=Cc1ccccc1	-1.26%
Oc1ccccc1C1=NN(c2ccccc2)C(c2ccccc2)C1 (centres undefined)	99.6% (active)
